# Bioassay records (PubChem BioAssay)
# Nrf2 block: Nrf2 qHTS screen for inhibitors; A549 ARE-Fluc reporter, luciferase luminescence, 18-24 h; Potency, µM (titrated, usually from 46 µM), inactives show at the top dose activity change, negative = inhibition, hits mostly inhibitors; actives 2.1% (n = 360,000); further: potency means the concentration at half of the fitted maximal effect; on the % scale 0 is the no-effect control and ±100 the full control effect; nearly all actives have a fitted effect of over 60% in size
#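 Quantitative HTS in A549 cells stably bearing an antioxidant response element-firefly luciferase construct. Inhibition of Nrf2-driven transcription was scored by luminescence after 18-24 h of compound exposure at 37 °C.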
# Nrf2 ARE act: qHTS of Nrf2 Activators. Potency, µM (series often up to 46.1 µM), without a hit: at the top dose activation, usual class: activators. AREc32 ARE-luciferase reporter (MCF7-derived line), luminescence, 24 h. actives 0.31% (n = 410,000); further: potency means the concentration at half of the fitted maximal effect; % of control where 0% means no effect; nearly all actives have a fitted effect of over 65% in size
#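 AREc32_Fluc, 1000 cells/well, OPTI-MEM + 5% FBS, o/n 37 deg C 5% CO2; 23 nL cpd by pin tool, 24 hr; Steady-Glo 30 min RT, luminescence.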
# Giardia killer: Small Molecules that selectively kill Giardia lamblia: qHTS; Giardia lamblia trophozoite viability; activity change, % at 7.66 µM, hits read low; actives 0.15% (n = 340,000); AID 540267, 2011; in the data active means activity change below about -80%; inconclusive means between about -30% and that limit;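 further: parasites exposed to compound for two days anaerobically before the ATP read; on the % scale 0 is the no-effect control and ±100 the full control effect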
#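 Media and compound were dispensed first, then trophozoites at 100 cells/well; plates sat 48 hrs at 37 deg C without oxygen before ATP luminescence reagent was added and read after 15-30 min at room temperature.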
# IDH1 R132H inh: qHTS for Inhibitors of mutant isocitrate dehydrogenase 1 (IDH1): qHTS; Isocitrate dehydrogenase [NADP] cytoplasmic (Homo sapiens), O75874; Potency, µM (series often up to 76.6 µM), inactives show at the highest dose activity change, negative = inhibition, most hits filed as inhibitors; AID 602179, 2012; actives 0.093% (n = 390,000); IDH1-R132H enzyme, NADPH consumption, diaphorase/resazurin fluorescence; further: potency means the concentration at half of the fitted maximal effect; on the % scale 0 is the no-effect control and ±100 the full control effect; nearly all actives have a fitted effect of over 65% in size
# Target sequence (O75874 whole entry R132H, stated change not applied): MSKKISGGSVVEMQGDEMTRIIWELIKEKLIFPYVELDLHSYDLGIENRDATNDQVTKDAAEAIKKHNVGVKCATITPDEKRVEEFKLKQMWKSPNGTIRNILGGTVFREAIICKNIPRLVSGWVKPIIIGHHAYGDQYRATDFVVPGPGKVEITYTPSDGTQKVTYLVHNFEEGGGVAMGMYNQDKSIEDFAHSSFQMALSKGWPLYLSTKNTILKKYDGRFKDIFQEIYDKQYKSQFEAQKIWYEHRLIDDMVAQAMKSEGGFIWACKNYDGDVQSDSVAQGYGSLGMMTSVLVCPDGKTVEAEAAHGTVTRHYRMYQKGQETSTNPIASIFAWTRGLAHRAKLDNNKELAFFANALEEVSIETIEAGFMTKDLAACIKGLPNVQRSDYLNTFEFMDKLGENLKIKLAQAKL
#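 IDH1-R132H (0.5 ug/mL dispensed) in pH 7.5 Tris buffer was preincubated 30 min with compound, then given a substrate mix of 0.016 mM NADPH and 2 mM alpha-KG for 80 min at room temperature; remaining NADPH was read by diaphorase/resazurin fluorescence.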
# Anesthetic bind: qHTS Assay for Identification of Novel General Anesthetics. Ferritin light chain (Equus caballus), P02791. apoferritin/1-aminoanthracene competitive binding, fluorescence. Potency, µM (doses to about 77.5 µM), for the others: at the highest dose activity change, negative = displacement, hits mostly inhibitors. actives 0.074% (n = 350,000). AID 485281, 2010; further: potency means the concentration at half of the fitted maximal effect; on the % scale 0 is the no-effect control and ±100 the full control effect; nearly all actives have a fitted effect of over 20% in size
# Target sequence (P02791 2-175 limits assumed): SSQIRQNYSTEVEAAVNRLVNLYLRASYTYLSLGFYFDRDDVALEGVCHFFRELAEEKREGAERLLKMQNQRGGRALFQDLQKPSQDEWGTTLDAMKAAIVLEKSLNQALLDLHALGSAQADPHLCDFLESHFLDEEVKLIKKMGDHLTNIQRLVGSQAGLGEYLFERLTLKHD
#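 In PBS, apoferritin at 10 uM is loaded with 1-AMA from a 50% saturated solution. After 10 min of compound exposure at ambient temperature, reduced 535 nm fluorescence indicates probe displacement.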
# A549 tox: Nrf2 qHTS screen for inhibitors: counterscreen for cytotoxicity | A549 ARE-Fluc cells, CellTiter-Fluor viability, 18-24 h | Potency, µM (doses to about 46 µM), without a hit: top-dose activity change, negative = cytotoxicity, most hits filed as inhibitors | actives 0.16% (n = 390,000); further: potency means the concentration at half of the fitted maximal effect; on the % scale 0 is the no-effect control and ±100 the full control effect
#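 A549 ARE_Fluc cells in 5% FBS OPTI-MEM were exposed to compounds in concentration-response for 18-24 h at 37 deg C. Viability was read by CellTiter-Fluor fluorescence (Ex 405/Em 525) after 30 min, before the luciferase read.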
# * hit, by the source's call; i = inactive; ? = inconclusive; · = no result given; [ ] = dose if it differs, or a comment. Most compounds without a hit are left out; they make up all but 2.3% or so of the library. Unless noted, the call rests on the fitted dose curve; in most records, active means well fitted curve in the direction sought with a large enough effect; inconclusive means small, poorly fitted or top-dose-only effect, or another doubt; inactive means no such curve, though single readings can be large; an effect the other way counts as inactive or inconclusive.
SMILES,Nrf2 block,Nrf2 ARE act,Giardia killer,IDH1 R132H inh,Anesthetic bind,A549 tox
COc1c(C)cc(NS(=O)(=O)c2ccc3c(c2)OCCO3)cc1C,23µM*,6%,·,·,?,-10%
CCCc1cc(=O)n2[nH]cc(-c3ccc(Cl)cc3)c2n1,21µM*,0%,0,5%,-5%,?
C=C(c1ccccc1)c1ccc(N(C)C)cc1,16µM*,3%,1,18%,-11%,-3%
CCOC(=O)c1c(NC(=O)c2nc(SC)ncc2Cl)sc(C)c1C,13%,0%,·,48%,0%,-8%
Cc1ccc(NC(=O)CSc2nc(-c3ccco3)nc3cc(=O)[nH]n23)c(Cl)c1,6%,4%,1,-6%,-3%,-3%
CCOc1cc(/C=C/c2cc(C(F)(F)F)[nH]c(=O)n2)ccc1O,21µM*,14%[9.22 µM],6,-1%,46%,?
Cc1cc2c(cc1S(=O)(=O)N1CCc3ccccc31)NC(=O)CO2,23µM*,3%,-9,6%,-16%,?
O=C1CC(c2ccccc2)CC(O)=C1C=Nc1ccccc1O (configuration not stated),-16%,14µM*,1,-4%,-12%,1%
C=CC[n+]1c(-c2ccc(C)cc2)csc1Nc1c(C)n(C)n(-c2ccccc2)c1=O,-6%,1%,-2,5%,-6%,-1%
Cc1ccc(OCC(=O)N(Cc2ccc(Cl)cc2)Cc2ccco2)cc1C,?,8%,·,·,62%,1%
O=C(CSc1nc2ccccc2c(=O)[nH]1)Nc1ccc([N+](=O)[O-])cc1,16µM*,-1%,0,3%,·,-6%
CCOC(=O)CSC1=C(C#N)C(c2ccccc2OCC)C(C(=O)OCC)C(=O)N1 (configuration not stated),-1%,0%,17,6%,?,-5%
O=C(CC(NCc1cccnc1)C(=O)O)Nc1ccc(F)cc1 (configuration not stated),4%,1%,·,-5%,5%,-3%
CC1CCN(C(=O)CCC(=O)N2CC(C)Oc3ccccc32)CC1 (configuration not stated),-20%,-1%,-7,-5%,-18%,-11%
Cc1ccc(NS(=O)(=O)c2cccc(C(=O)NC3CCN(Cc4ccccc4)CC3)c2)c(C)c1,21µM*,0%,-4,10%,·,?
CC1=C(C(=O)OCc2ccccc2)C(c2ccccc2OC(F)F)NC(=O)N1 (configuration not stated),23µM*,3%,-7,14%,-18%,-8%
COc1c(C)cccc1C(=O)Nc1ccc(-c2nc3ccccc3s2)c(Cl)c1,26µM*,0%,·,0%,-3%,-23%
CCOC(=O)c1ccc(NC(=O)C2CCCO2)cc1 (configuration not stated),27%,0%,-13,7%,-6%,-6%
O[C@@H]1COC2[C@@H](O)CO[C@@H]21 (some centres not stated),·,·,·,·,5%,·
O=C(O)CSc1cc(NS(=O)(=O)c2cccc([N+](=O)[O-])c2)c2ccccc2c1O,?,-3%,-81*,8%,-1%,?
CCOc1ccc2[nH]c3c(NCCCOC)ncnc3c2c1,1%,0%,28,0%,-4%,10%
CCOc1ncccc1C(=O)NNC(=O)c1ccc(NS(=O)(=O)c2cccs2)cc1,2%,2.5µM*,10,0%,·,0%
CCCCOc1ccc(S(=O)(=O)n2c(C)nc3ccccc32)cc1,7.3µM*,0%,13,2%,3%,-18%
CCOC(=O)Cc1csc(NC(=O)c2csc3c2CCCC3)n1,18µM*,0%,-2,6%,?,0%
Cc1ccc(S(=O)(=O)NCc2nc3cccnc3n2Cc2ccccc2Cl)c(C)c1,·,1%,·,12%,-5%,-1%
SMILES,Nrf2 block,Nrf2 ARE act,Giardia killer,IDH1 R132H inh,Anesthetic bind,A549 tox
COc1cc(OC)c(NC(=O)Cn2c(SCc3ccccc3F)nc3cccnc32)cc1Cl,5%,-1%,·,-10%,-15%,11%
Cc1c(C(=O)N2CCC(C)CC2)c(S(=O)(=O)NCc2ccc(Br)cc2)c(C)n1C,·,-1%,·,1%,2%,-2%
Nc1ncnc2oc(-c3ccco3)c(-c3ccco3)c12,15µM*,17%,-1,6%,-1%,-20%
COc1ccc(CCNC(=S)NC(=O)c2ccc(Br)cc2)cc1OC,15µM*,3%,-3,-1%,?,1%
O=C1c2ccccc2C(=O)N1c1noc2ccccc12,?,·,·,·,·,11%
Cc1ccc(C)c(CN2C(=O)c3ccccc3S(=O)(=O)c3ccc(C(=O)NCCC4=CCCCC4)cc32)c1,13%,6%,·,·,-8%,-5%
COc1cccc(CNc2nc(Cl)nc3nc[nH]c23)c1,?,·,-4,·,·,0%
CC1Cc2cc(S(=O)(=O)CCC(=O)Nc3ccc(Cl)cc3F)ccc2N1C(=O)C1CC1 (configuration not stated),13µM*,1%,·,35%,4%,1%
Cc1cc(NC(=O)c2cc([N+](=O)[O-])cc([N+](=O)[O-])c2)n(-c2ccccc2)n1,-3%,0%,-21,7%,3%,-1%
Cc1ccc(N2CCN(C(=O)c3c(C)oc4ncn(CC(C)C)c(=O)c34)CC2)c(C)c1,-6%,5%,·,-9%,-8%,0%
Cc1cc(C)c2nc(C(F)(F)F)nc(N3CC(C)OC(C)C3)c2c1 (configuration not stated),-3%,0%,-7,9%,-20%,11%
CC(C)c1nn2c(=O)cc(COC(=O)CNC(=O)c3ccccc3Cl)nc2s1,-8%,1%,·,14%,41%,-1%
Cc1oc(-c2cccc(Cl)c2)nc1Cn1c(SCc2ccc(F)cc2)nc2cccnc21,18µM*,0%,·,-10%,-7%,-22%
O=C(Nc1ccccc1)Nc1ncc([N+](=O)[O-])s1,?,0%,?,2%,-21%,23µM*
Cc1ccc(S(=O)(=O)c2nc(NN(C)C)sc2Cl)cc1,23µM*,0%,-7,-3%,?,-18%
O=C(NCCn1cc(SCc2ccccc2Cl)c2ccccc21)c1cccs1,16µM*,0%,·,-13%,40%,-2%
CCCN1CNc2c(c(=O)[nH]c(=S)n2CCc2cc(Cl)cc(Cl)c2)C1,-4%,·,i,·,·,12%
